The results in this text go back to ChEMBL document CHEMBL4513216, “Probing the Open Global Health Chemical Diversity Library for Multistage-Active Starting Points for Next-Generation Antimalarials” (ACS Infect Dis, 2020).

Structures are written as SMILES. Hit rate of the full screen: of about 69,000 compounds, about 8,600 (12%) showed an effect of 50% or more. The sample holds strong results, similar compounds and a random draw of the others, so the mix is not that of the screen.

This assay has as its system Plasmodium berghei. In words: Screen against P. berghei liver stage (PbLuc), transformed with Luciferase, at 10uM. As to conditions: tested at 10 uM. In kind it is functional, HepG2.
Consider `Cc1cc(C(F)(F)F)nn1C(C)C(=O)Nc1ccc(Cl)cn1` (centres undefined), for which the INHIBITION was 47.4%.

Turning to `CC(C)NC(=O)c1ccc2c(c1)nc1n2CCN(Cc2ccco2)C1`, the INHIBITION is listed as -11.4%. Regarding `Cc1nc(NC(=O)NC2CC(=O)N(C)C2)nn1C(C)C` (centres undefined), the INHIBITION was 40.6%. For the molecule `Cc1cc(C)c2c(NC(C)c3nncn3C3CCCC3)ncnc2n1` (centres undefined), the INHIBITION turned out to be 35.1%. As for `COc1ccccc1-n1nc(C(C)C)nc1Cc1nnc(N)s1`, the INHIBITION is recorded as 17.6%. As for `CNc1cc(C2CCN2c2ncccn2)nc(C)n1` (centres undefined), the INHIBITION was determined as 15.5%. Consider `Cc1nc(CN2CCC(C(=O)O)(n3ccc(C(C)C)n3)CC2)co1`, for which the INHIBITION is -35.2%. Take `CC(C)NC(=O)NC[C@H]1OC[C@@H](NCc2ccccc2F)[C@@H]1O`: the INHIBITION was 58.5%.

Take `Cc1cnc(CCNC(=O)NCCc2ccc(O)cc2)s1`: the INHIBITION is 42.8%. For the molecule `CCn1cnnc1C1CCN(C(=O)c2cc(C)n(CC)c2C)CC1`, the INHIBITION is -10.6%. For `Cc1nnc(SCCNc2cc(C3CC3)ncn2)s1`, the INHIBITION turned out to be 4.52%.

On to `CCN1CC2(CC1=O)CN(C(=O)NC(C)C)CCN(S(C)(=O)=O)C2` (centres undefined), for which the INHIBITION is listed as 21.6%. With `Nc1nc2c(c(N3CCCC(CN4CCCC4=O)C3)n1)CCNCC2` (centres undefined), the INHIBITION is reported as 48.5%. On to `CS(=O)(=O)N1CCC2(COCc3cnc(-c4ccccc4)nc32)C1` (centres undefined), for which the INHIBITION turned out to be -69.9%.

`CN1CCN(Cc2cn3c(n2)CN(C(=O)c2ccco2)CC3)CC1`: the INHIBITION is recorded as 17.4%. For `CS(=O)(=O)c1ccc(Cl)c(C(=O)NCCC2=CCCCC2)c1` the value was -19.2%. Consider `CN(CC(=O)N1CCOC(CCc2ccccc2)C1)Cc1ccccn1` (centres undefined), for which the INHIBITION was determined as 54.2%. For `CN(Cc1ccccc1)C(=O)CCS(=O)(=O)c1ccc2c(c1)OCCO2` the value was 41.4%; for `Cc1cccc(CN2CCc3ncnc(C)c3CC2)n1`, 6.8%. The result for `Cc1cc(CN2CCCC(Cn3cncn3)C2)on1` (centres undefined) reads 35.3%. For `CC(C)NC(=O)N1CCc2c(CNc3ncccn3)cncc2C1`, the INHIBITION is given as -41.4%. For `c1ccc2ncc(CC3CNCCOC3)cc2c1` (centres undefined), the INHIBITION was found to be 3.48%.

Consider `CCN1CC2(CCNCC2)COc2ccccc2S1(=O)=O`, for which the INHIBITION was found to be -0.79%. For `Cn1cc(C2CC(=O)NC23CCN(C(=O)C2CC=CC2)CC3)cn1` (centres undefined) the value was -61.6%.

With `COc1ccc(O)c(C(=O)NCC2CCCN(C3CCOCC3)C2)c1` (centres undefined), the INHIBITION was 14.3%. As for `CC(C)N1CCC2(CCCN(Cc3ccc(F)cc3)C2=O)C1` (centres undefined), the INHIBITION is recorded as 70.4%. In the case of `Cn1ccnc1CN1CCCC(CO)(CCc2ccccc2)C1` (centres undefined), the INHIBITION was 16.6%. The result for `Fc1ccc(OCCNC2CCN(Cc3ccncc3)CC2)c(F)c1` reads 61.3%; that for `O=C(Nc1ccccc1C(=O)NCCN1CCOCC1)c1ccco1`, 38.7%. On to `CNc1cccc(C2CCCN(C(=O)c3cnccn3)C2)n1` (centres undefined), for which the INHIBITION is -37%. For `Cc1ccccc1C(=O)N1CCC2(CCCN2CCN(C)C)CC1` the value was -35.6%.

For `Cc1cc(C)cc(C(=O)Nc2cccc(CN3CCCC3C(N)=O)c2)c1` (centres undefined), the INHIBITION came to 56%.

As for `CC(C)c1nnc2n1CCN(C(C)c1nnc(-c3cccs3)o1)C2` (centres undefined), the INHIBITION is recorded as 21.1%. For the molecule `O=C(c1ccnn1-c1ccc2ccccn12)N1CCCC1`, the INHIBITION stood at 30.3%. As to `Cc1cnn(CC2CCCN2C(=O)c2ccc(-n3cccn3)nc2)c1` (centres undefined), the INHIBITION came out at 16.2%. `O=C(CCN1CCCO1)NC1CCCN(CC2CCCCC2)C1` (centres undefined): the INHIBITION stood at 50.5%. For `O=c1cnc2ccccc2n1CCCn1cccn1`, the INHIBITION came out at 44.5%. With `CCOCCC1(C(=O)N2CCCC(c3ncc[nH]3)C2)CCCC1` (centres undefined), the INHIBITION is 72%. Take `CN1CCCn2c(nc(CNC(=O)c3nccn3C)cc2=O)C1`: the INHIBITION was found to be 13.7%. On to `FC(F)(F)CCc1ccnc(NCc2csc(N3CCOCC3)n2)n1`, for which the INHIBITION stood at 69%.

For `COC[C@@]12CCO[C@@H]1CCN(Cc1sccc1C)C2`, the INHIBITION is reported as 34%. As for `CN(C)CC(=O)Nc1ccc(C(=O)N(C)CCc2cn[nH]c2)cc1`, the INHIBITION is 38.2%. On to `Cc1nn(C)c(N(C)C)c1CNCc1ccnc(N2CCCC2)c1`, for which the INHIBITION was found to be -44.3%.

As to `Cc1ccccc1-n1cnc(Cl)c1CO`, the INHIBITION turned out to be 59.3%. `Cc1ccc(N2CCCC(NCc3c(C)noc3C)C2)nn1` (centres undefined): the INHIBITION was -89%. Regarding `CC1(c2ccccc2)CCCN(Cc2nnc(-c3cccnc3)o2)C1` (centres undefined), the INHIBITION is 5.91%. Take `CC(C)(C)NC(=O)CNC(=O)Nc1cc(-c2ccccc2)ns1`: the INHIBITION was 26%. In the case of `O=C(NC[C@H]1OC[C@@H]2CCN(c3ccccn3)C[C@@H]21)c1ccco1`, the INHIBITION is reported as -0.804%. For the molecule `Cc1ncc(CNC(=O)CCc2c(C)noc2C)c(C2CCCN2C)n1` (centres undefined), the INHIBITION was 4.08%. Take `COCCOCC(=O)N1C[C@@H]2CC[C@H](Oc3cccc(F)c3)[C@@H]2C1`: the INHIBITION was -71.9%. For `O[C@@H]1CC(CNCc2ccccn2)(COc2cccnc2)C[C@@H]1O` (some centres undefined) the value was -36%; for `CCCS(=O)(=O)c1ccc(N2CCC(Cc3ccccc3)CC2)nn1`, 23.7%; for `Cc1ccn(CCC(=O)NCc2ccco2)n1`, 26%. Consider `Cc1cc(NC(=O)CN2CCc3cncnc3C2)no1`, for which the INHIBITION is listed as 16.8%. For `CCS(=O)(=O)NCCCNCc1c(C)nn(C)c1N(C)C`, the INHIBITION is reported as 23.25%. Take `O=C(NC[C@]1(O)CN(Cc2ccccc2F)C[C@H]1O)c1cscn1`: the INHIBITION was 14.5%. The result for `O=C(c1ccoc1)N1CC[C@@H]2[C@@H](CC1)OCCN2c1cccnc1` reads 45.8%; that for `CN1C(=O)C(c2ccccc2)CC12CCN(CCO)CC2` (centres undefined), -9.26%. Regarding `CCC(C(=O)N(Cc1ccccn1)C1CCCCC1)n1cccn1` (centres undefined), the INHIBITION is given as 72.1%. In the case of `CC(=O)N1CCOCC(Cc2ccc3c(ccn3C(C)=O)c2)C1` (centres undefined), the INHIBITION is given as 12.59%. For `O=C([C@H]1CN(Cc2cccnc2)C[C@H]2OCC[C@@H]12)N1CCCO1`, the INHIBITION is reported as 26.5%. Take `CN1CC(c2n[nH]c(=O)n2-c2cccc(Cl)c2)CC1=O` (centres undefined): the INHIBITION is 58.9%. For the molecule `Fc1ccccc1-c1nnn(CCCc2nn[nH]n2)n1`, the INHIBITION is listed as 78.8%. For `O=C(NCCN1CCCC1)c1nc2c(o1)CN(C(=O)c1cccnc1)C2` the value was -42.8%. For the molecule `Cc1oc(-c2nc(C#N)c(NC(C)C)o2)cc1S(=O)(=O)N1CCCCC1`, the INHIBITION is on record as 60.1%. In the case of `CCCS(=O)(=O)N1CCN(CCCO)CC1`, the INHIBITION worked out at 11.5%. In the case of `COc1cc(CN(C)C(=O)NCCNC(=O)C2CC2)ccc1SC`, the INHIBITION is listed as 52.9%. For `CC(C)c1ccc(CN2CCCC3(CC2)CN(C)C(=O)O3)cc1` (centres undefined), the INHIBITION was -58.7%. For `Cc1ccc(CNc2cc(C(=O)N3CCOCC3)nc(C)n2)cc1`, the INHIBITION was -3.72%. On to `O=C(Cc1csc(-c2nnc[nH]2)n1)N1CCCC1Cn1cccn1` (centres undefined), for which the INHIBITION was determined as 39.5%. Take `Cc1cccc(CN2C[C@@H]3C[C@H](C(=O)NCc4cccnc4)[C@H](C2)O3)c1`: the INHIBITION was 21.6%. Regarding `Cc1cc2c(=O)n3c(nc2s1)CCN(C(=O)c1cn(C)nc1C)CC3`, the INHIBITION was found to be 14.7%. Consider `CN(Cc1csc(-c2cccs2)n1)CC(O)CO` (centres undefined), for which the INHIBITION stood at 51.5%.

Consider `COc1c(CNC2CCCOc3ccc(F)cc32)c(C(C)C)nn1C` (centres undefined), for which the INHIBITION is recorded as 0.914%.

For the molecule `COCC(=O)N[C@@H]1CN(Cc2c[nH]nc2-c2cccs2)C[C@H]1O`, the INHIBITION worked out at 6.54%. For `Cc1cc(N2CCCN3CCC[C@H]3C2)n2nc(C)c(C)c2n1` the value was 48.1%; for `O=S1(=O)COCCN1Cc1ccc(F)c(F)c1`, 29.9%.

For the molecule `CC(C)NC(=O)Cn1cc(OCc2ccc(F)cc2)c(=O)cc1CO`, the INHIBITION is listed as 27.5%. The result for `Cc1nnc(N2CCOC(C)(C(=O)N(C)C)C2)c2ccccc12` (centres undefined) reads -9.51%; that for `Cc1ccc(C(CNCc2nccn2C)N2CCOCC2)s1` (centres undefined), 47.4%; that for `CC(C)N1CCC(Cc2cc(-c3ccccc3C(=O)O)ncn2)CC1`, 18.8%. Regarding `CC(C)[C@@H]1CN(CC(=O)NCc2ccco2)C[C@H]1NS(=O)(=O)N(C)C`, the INHIBITION worked out at 27.8%. With `Cc1nccc([C@@H]2C[C@@H]3CCN(Cc4c(C)noc4C)C[C@H]3O2)n1`, the INHIBITION turned out to be 67.2%. Regarding `COC(=O)c1cc(OCC2CCC2)cc(C(=O)NCC(C)(C)O)c1`, the INHIBITION was 40.2%. The result for `CCOCC1CN(C(=O)c2cccn2C)Cc2cnn(CC3CC3)c21` (centres undefined) reads 19%; that for `CC(C)NC(=O)CCNC(=O)CCc1cc(Cl)cs1`, 62.8%.

Take `CCCn1cc(Cl)c(C(=O)N2C[C@@H](O)[C@H](Oc3ccccc3)C2)n1`: the INHIBITION is on record as -10.55%. In the case of `COc1cccc(NC(=O)NCc2cnn(C)c2)c1`, the INHIBITION turned out to be 13%. Take `COCCn1cc(NC(=O)NC(C)CCc2ccccc2)ccc1=O` (centres undefined): the INHIBITION was 28.7%.

`CN(C)C(=O)C1CN(Cc2cscn2)CCN(S(C)(=O)=O)C1` (centres undefined): the INHIBITION is 37%. With `COc1ccc(OCC2CCCN(c3nc(CO)cs3)C2)cc1` (centres undefined), the INHIBITION amounted to -3.43%. With `Cc1cccc(C(=O)N2C[C@@H]3C(CC(=O)NC(C)C)[C@@H]3C2)n1` (some centres undefined), the INHIBITION was -50.4%. Consider `Cc1cnn(CC2CCCCN2Cc2nc(N)c3ccccc3n2)c1` (centres undefined), for which the INHIBITION turned out to be 58.2%. Turning to `CCN1CCn2c(C)cnc2C12CCN(C(=O)c1ccco1)CC2`, the INHIBITION is 3.81%. On to `CCc1nc(CCNC(=O)Nc2ccc(C(=O)NC)cc2)cs1`, for which the INHIBITION worked out at 57.7%. With `Cc1cccc(C(C)CNC(=O)N2CCC3(C2)OCCO3)c1` (centres undefined), the INHIBITION is given as 52.6%. For the molecule `CN(Cc1ccccc1)CC1(O)CCCN(Cc2ccc(F)cc2)C1=O` (centres undefined), the INHIBITION turned out to be 31.1%.

For `O=C(c1cnccn1)N1CCN(CC2CC2)c2ncccc2C1`, the INHIBITION is listed as -21.1%.

With `CNC(=O)[C@H]1C[C@H]2OCC[C@H]2N(Cc2ccc(C)o2)C1`, the INHIBITION is listed as 10.3%. `c1cnn(-c2ccc(CN3CCCC(Cn4cncn4)C3)cc2)c1` (centres undefined): the INHIBITION amounted to 13.3%. Regarding `CC(C)(C)C1SCC(=O)Nc2c1c(O)nn2C1CCCC1` (centres undefined), the INHIBITION is given as 48%.

Regarding `Cc1cc(C2CCCN2Cc2cc(=O)n(C)c(=O)n2C)no1` (centres undefined), the INHIBITION was -10.3%. `Cc1cccc2c(CCNC(=O)NCC[S+](C)[O-])c[nH]c12` (centres undefined): the INHIBITION is reported as 26.4%. For the molecule `O=C(NCc1ccccn1)[C@H]1COC[C@H]2CN(Cc3ccoc3)C[C@H]21`, the INHIBITION was 31.8%.
